The panel holds about 83,000 compounds, 20% with a hit somewhere; the sample as a whole holds those more often.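 Percent growth is the endpoint: 0 to 100 indicates growth inhibition (40 means 60% inhibition), 0 means no net growth, and negative values indicate cell death.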 A number with no mark means an inactive call. Activity calls are given as the source filed them. Rule for the calls: active = growth percent below 10; inactive = the rest.
Key:
Assay in all cases: NCI-60 one-dose screen, 48 h (100 = growth as untreated, 0 = no growth, -100 = all killed)
Settings in all cases: 10 µM unless noted
[1] = test system: NCI-H23 lung
[2] = test system: NCI-H226 lung
[3] = test system: NCI-H322M lung
[4] = test system: HOP-62 NSCLC
[5] = test system: NCI-H460 lung
[6] = test system: HOP-92 NSCLC
[7] = test system: NCI-H522 lung
[8] = test system: A549/ATCC NSCLC
[9] = test system: 786-0 renal
[10] = test system: COLO 205 colon
[11] = test system: DU-145 prostate
[12] = test system: K-562 leukemia
[13] = test system: MALME-3M melanoma
[14] = test system: MDA-MB-231 breast
[15] = test system: RXF 393 renal
[16] = test system: SF-268 CNS
[17] = test system: SF-295 CNS
[18] = test system: SF-539 CNS
[19] = test system: UACC-257 melanoma
[20] = test system: M14 melanoma

Compound | growth [1] | growth [2] | growth [3] | growth [4] | growth [5] | growth [6] | growth [7] | growth [8] | growth [9] | growth [10] | growth [11] | growth [12] | growth [13] | growth [14] | growth [15] | growth [16] | growth [17] | growth [18] | growth [19] | growth [20]
CCCCC[C@H]1CC=C2C(=O)C=C[C@@H]2CC=CCCCC(=O)O[C@@H](CCCCC)CC=C2C(=O)C=C[C@@H]2CC=CCCCC(=O)O[C@@H](CCCCC)CC=C2C(=O)C=C[C@@H]2CC=CCCCC(=O)O1 | -16.4% [8.75 µM] (active) | 6.47% [8.75 µM] (active) | 17.9% [8.75 µM] | -10.6% [8.75 µM] (active) | 0.981% [8.75 µM] (active) | -47.7% [8.75 µM] (active) | -48.5% [8.75 µM] (active) | -29.7% [8.75 µM] (active) | -48.7% [8.75 µM] (active) | -30.7% [8.75 µM] (active) | 10.6% [8.75 µM] | 5.31% [8.75 µM] (active) | -14.3% [8.75 µM] (active) | -37.2% [8.75 µM] (active) | -65.4% [8.75 µM] (active) | 14.4% [8.75 µM] | 2.07% [8.75 µM] (active) | -8.63% [8.75 µM] (active) | -3.87% [8.75 µM] (active) | -26.3% [8.75 µM] (active)
COc1ccc(-c2cc(=O)oc3ccc(Cl)cc23)cc1F | 18.1% | 49.1% | 46.9% | 20.8% | 7.67% (active) | 33.6% | -27.8% (active) | 10.8% | 25% | -26.4% (active) | 14.7% | 7.21% (active) | 103% | 21.8% | 38.7% | 26.2% | 20.4% | -2.9% (active) | 47.3% | 15.3%
Cc1nn(-c2ccc(Br)cc2)c2nc3[nH]c(=O)[nH]c(=O)c3nc12 | 99% | 103% | 119% | 120% | 108% | 110% | 98.1% | 102% | 100% | 115% | 114% | 101% | 108% | 110% | 114% | 110% | 98.6% | 99.7% | 99% | 112%
CCCCCCCN(CCCCCCC)C(=N)c1ccnc2ccccc12 | 0.856% (active) | 39.3% | -2.85% (active) | -57.2% (active) | -83.9% (active) | -4.56% (active) | -46.7% (active) | -57.4% (active) | -93.6% (active) | -72.9% (active) | 1.08% (active) | -14.9% (active) | -76.2% (active) | -71.3% (active) | -76% (active) | 33% | -78.3% (active) | -82% (active) | -69.4% (active) | -64% (active)
COc1ccc(OC)c(-c2c(C#N)c(-c3ccco3)nc3c2c(-c2ccccc2)nn3-c2ccccc2)c1 | 96.7% | 90.1% | 103% | 106% | 101% | 78.5% | 81.9% | 94.9% | 100% | 119% | 102% | 105% | 112% | 90% | 99.8% | 96.2% | 98.9% | 92.6% | 99.7% | 108%
CCN(CC)c1ccc(/C=C/c2cc(C)c3ccccc3n2)cc1 | 64% | 61.1% | 101% | 46.7% | 43% | 82.2% | 31.3% | 53.9% | 94.6% | 24.7% | 94.2% | 25.3% | 59.4% | 42.4% | 13.2% | 82.5% | 41.5% | 48.4% | 60.5% | 38.2%
COC(=O)CNc1nc(N(C)O)nc(N(C)O)n1 | 48.7% | 61.3% | 54.6% | 34.2% | 17.7% | 35.2% | 53.2% | 46.5% | 25.9% | 12.7% | 34.7% | 35% | 97.6% | 43% | 47.2% | 34.3% | 45.2% | 47.5% | 76.9% | 46%
COc1ccc(-c2n[nH]nc2-c2cc3ccccc3s2)cc1O | 27.9% | 51.6% | 58.8% | 24.1% | 10.1% | 49.9% | -5.47% (active) | 15% | 33.6% | 51.4% | 25.1% | 5.55% (active) | 74.7% | -3% (active) | 16.4% | 37% | 26.9% | -13.4% (active) | 50.2% | 12.4%
